# Bioassay records deposited in PubChem BioAssay by The Scripps Research Institute Molecular Screening Center.
# PKA-R2B act: activates the human PKA-R2B holoenzyme complex; activation, % at 11.4 µM; 340,000 compounds, 0.079% hits; PKA-R2B holoenzyme dissociation, Cy5-IP20 fluorescence polarization; R2B truncated from residue 108, S112A mutant; 0% DMSO only, 100% 113 µM cGMP;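 active = activation above a cutoff set at the mean over all compounds plus 3 SD, cut at about 18% in these data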;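 also: higher means more holoenzyme dissociation and a rise in polarization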
# MsrA inh: inhibitors of bovine MsrA. 360,000 compounds, 0.75% hits. inhibition, % at 15.5 µM. purified bovine MsrA, absorbance read-out; in the data active = inhibition above about 4.5%;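 also: 0% = vehicle wells with enzyme and 100% = reference inhibitor wells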
# MsrA act: activates bovine MsrA enzyme. purified bovine MsrA, absorbance read-out. activation, % at 10.6 µM. 360,000 compounds, 0.3% hits. AID 602163; in the data active = activation above about 7.5%;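 also: 0% = vehicle and 100% = reference activator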
# PKA-R1A act: activators of PKA-R1A complex | activation, % at 11.4 µM | 340,000 compounds, 0.083% hits | PKA-R1A dissociation, Cy5-IP20 fluorescence polarization; scaled: DMSO 0%, 113 µM cGMP 100% | P00514+P68181;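 active = percent activation above the mean of all tested compounds plus 3 SD, cut at about 19% in these data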;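 also: higher means more PKAc released from R1A so a rise in polarization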
# R1A FP artifact: counter-screen for PKA-R1A activators: fluorescence polarization artifacts; 280 compounds, 7% hits; Cy5-IP20 peptide alone, fluorescence polarization artifact counterscreen; shares compounds with PKA-R1A act; activation, % at 11.4 µM;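 active = mean activation over triplicate runs exceeds the adjusted cutoff derived for the parent primary screen, cut at about 19% in these data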;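 also: no PKA protein present so any polarization rise reflects compound interference; 0% = tracer peptide mix alone and 100% = mix with added PKA catalytic subunit; higher means stronger polarization artifact and likely false positive in parent screen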
# PKA-R1A act conf: PKA-R1A complex activation, confirmation | AID 504800 | shares compounds with PKA-R1A act | 280 compounds, 9% hits | Cy5-IP20 fluorescence polarization, PKA-R1A holoenzyme dissociation | activation, % at 11.4 µM;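 active = mean activation over replicate wells exceeds the adjusted hit threshold taken from the earlier primary screen, cut at about 20% in these data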;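 also: 0% = holoenzyme mix with DMSO only and 100% = cGMP-activated control wells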
# Target sequence (P00514 whole entry, looked up): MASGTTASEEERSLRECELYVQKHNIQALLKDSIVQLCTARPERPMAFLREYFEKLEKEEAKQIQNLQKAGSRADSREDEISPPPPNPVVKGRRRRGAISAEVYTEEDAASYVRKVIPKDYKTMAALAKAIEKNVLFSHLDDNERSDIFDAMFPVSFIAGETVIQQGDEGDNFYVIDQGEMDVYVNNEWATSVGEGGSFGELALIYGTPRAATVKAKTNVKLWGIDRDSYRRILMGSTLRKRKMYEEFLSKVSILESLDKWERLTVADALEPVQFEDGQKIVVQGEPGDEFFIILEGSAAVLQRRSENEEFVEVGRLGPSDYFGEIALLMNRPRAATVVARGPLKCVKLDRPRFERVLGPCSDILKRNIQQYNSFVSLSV
# Active calls of the source: *; / = no result given. Rows were chosen to be rich in hits. Some 1.1% of all compounds tested hit in one or more screens of this group.
SMILES,PKA-R2B act,MsrA inh,MsrA act,PKA-R1A act,R1A FP artifact,PKA-R1A act conf
Cc1cc(NCCO)nc(-n2nc(C)cc2C)n1,8,0,-3,22*,-3,-1
CCOC(=O)c1cc(-c2ccc(/C=C3/C(=O)NC(=O)C(C#N)=C3C)o2)ccc1Cl,3,0,-10,-1,/,/
CCCSc1nnc(NC(=O)CSc2sc3c(O)cc(=O)[nH]c3c2C#N)s1,-2,1,-4,-1,/,/
C[C@@H]1C=CCCO[C@]12C(=O)N(Cc1ccccc1C(F)(F)F)c1cccc(Br)c12,/,1,/,/,/,/
CN(C)S(=O)(=O)n1cc(/C=C(\NC(=O)c2ccccc2)C(=O)NCCCN2CCOCC2)c2ccccc21,-8,2,-2,-3,/,/
CN(C)C(/C=C/Nc1ccccc1F)=C(C#N)C#N,-10,1,-2,0,/,/
O=[N+]([O-])c1ccccc1S(=O)(=O)N1CCN(C2CCN(Cc3ccccc3)CC2)CC1,-2,0,-4,-3,/,/
O=C(NCc1nc2ccccc2[nH]1)C1=C[C@H](c2ccc(C(F)(F)F)cc2)C[C@H](OCc2ccc(CO)cc2)O1,14,1,0,20*,29*,18
C[C@H](O)[C@@H]1C(=O)N2CCc3c([nH]c4cccc(-c5ccccc5)c34)[C@@H]2C[C@@H]1N(C)C(=O)C1CCCCC1,/,-1,/,/,/,/
COC(=O)C1=C(C)N(Cc2ccc(Br)cc2)C(=S)NC1c1cccc(Br)c1 (centres undefined),/,1,/,/,/,/
Cc1ccc(CNC(=O)CN(c2ccc(Cl)cc2)S(C)(=O)=O)cc1,-13,0,-3,21*,3,0
COc1ccc(F)cc1S(=O)(=O)Nc1cc2c3c(c1)CC(=O)N3CCC2,-18,2,-5,8,/,/
O=C(Nc1ccc(C(=O)O)cc1)/C(=C\c1ccc2c(c1)OCO2)NC(=O)c1ccccc1,-8,4,-16,1,/,/
COc1cccc(C(=O)Nc2nnc(SCC(=O)Nc3ccc(NC(C)=O)cc3)s2)c1,5,1,-1,20*,1,-3
COc1ccc(CCC(=O)NNC(=O)c2cc(Cl)ccc2OC)cc1,8,0,-1,1,/,/
COc1ccccc1-c1csc(NC(=O)c2cc(-c3cccs3)nc3ccccc23)n1,-8,3,-4,23*,-1,3
O=C(CC1CCCC1)N[C@H](C(=O)N1CCC[C@H]1C(=O)NCc1ccccc1)c1ccccc1,/,-1,/,/,/,/
COc1ccc2ccccc2c1/C=N\NC(=O)c1cccnc1,/,1,-2,/,/,/
COc1ccccc1N=Nc1c(C)n[nH]c1C,-5,4.6*,-3,19*,-1,1
COC(=O)c1cc2c(c3c4cc(OC)ccc4n(S(=O)(=O)c4ccccc4)c13)C(=O)N(Cc1ccc(C(F)(F)F)cc1)C2,/,0,/,/,/,/
CC(CCC(=O)O)C1CC[C@@]2(C)C3C(=O)CC4C(C)(C)C(O)CC[C@]4(C)C3C(=O)C[C@]12C (some centres undefined),6,0,-3,20*,8,4
COc1ccc(C)cc1NC(=O)CSc1nnc(CC(=O)Nc2cccc(C(F)(F)F)c2)n1C,-5,1,-7,23*,5,-1
O=C1C2C3C=CC(C3)C2C(=O)N1CCC(=O)N1CCc2ccccc21 (centres undefined),-7,0,-5,23*,2,4
CC(C)(C)C(=O)NCc1ccc(C(=O)CSc2nnc(C3CC3)n2C2CC2)s1,0,1,-5,20*,-2,0
O=C(COc1ccccc1F)NCCc1ccc2c(c1)OCCO2,2,-1,-2,-4,/,/
SMILES,PKA-R2B act,MsrA inh,MsrA act,PKA-R1A act,R1A FP artifact,PKA-R1A act conf
COc1ccc(/C=C2\Oc3cc(OCC(=O)N4CCC[C@H]4C(=O)O)ccc3C2=O)c(OC)c1,5,/,-3,3,/,/
CCOc1ccc(-c2nnc3n2N=C(c2ccc(OC)cc2)CS3)cc1,-5,2,-6,20*,-1,1
CC1=CC(=O)C(C(C)C)=C/C1=N\OC(=O)c1cccc2nc(C)oc12,-1,0,-7,19*,2,2
O=C(Nc1ccc2ncccc2c1)c1ccccc1,-16,-1,0,-8,/,/
CC(OC(=O)CCOc1ccccc1)C(=O)Nc1ccc(Cl)cn1 (centres undefined),-5,1,-15,22*,-2,-2
C/C(CC(=O)Nc1ccccn1)=N\NC(=O)c1cnccn1,7,1,-3,19*,3,0
Cn1c(SCC(=O)Nc2nnc(-c3ccccc3)o2)nnc1C1CC1,2,1,-6,19*,2,1
